Source: PubChem
ULK1 primary – inhibitors of human ULK1 kinase. O75385. inhibition, % at 5.96 µM. AlphaScreen Atg13 phosphorylation by ULK1, luminescence. AID 1259251. actives 1.9% (n = 30,000); in the data active = inhibition above about 43%;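 note: 0% = median of compound wells and 100% = no enzyme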
Target sequence (O75385 whole entry, looked up): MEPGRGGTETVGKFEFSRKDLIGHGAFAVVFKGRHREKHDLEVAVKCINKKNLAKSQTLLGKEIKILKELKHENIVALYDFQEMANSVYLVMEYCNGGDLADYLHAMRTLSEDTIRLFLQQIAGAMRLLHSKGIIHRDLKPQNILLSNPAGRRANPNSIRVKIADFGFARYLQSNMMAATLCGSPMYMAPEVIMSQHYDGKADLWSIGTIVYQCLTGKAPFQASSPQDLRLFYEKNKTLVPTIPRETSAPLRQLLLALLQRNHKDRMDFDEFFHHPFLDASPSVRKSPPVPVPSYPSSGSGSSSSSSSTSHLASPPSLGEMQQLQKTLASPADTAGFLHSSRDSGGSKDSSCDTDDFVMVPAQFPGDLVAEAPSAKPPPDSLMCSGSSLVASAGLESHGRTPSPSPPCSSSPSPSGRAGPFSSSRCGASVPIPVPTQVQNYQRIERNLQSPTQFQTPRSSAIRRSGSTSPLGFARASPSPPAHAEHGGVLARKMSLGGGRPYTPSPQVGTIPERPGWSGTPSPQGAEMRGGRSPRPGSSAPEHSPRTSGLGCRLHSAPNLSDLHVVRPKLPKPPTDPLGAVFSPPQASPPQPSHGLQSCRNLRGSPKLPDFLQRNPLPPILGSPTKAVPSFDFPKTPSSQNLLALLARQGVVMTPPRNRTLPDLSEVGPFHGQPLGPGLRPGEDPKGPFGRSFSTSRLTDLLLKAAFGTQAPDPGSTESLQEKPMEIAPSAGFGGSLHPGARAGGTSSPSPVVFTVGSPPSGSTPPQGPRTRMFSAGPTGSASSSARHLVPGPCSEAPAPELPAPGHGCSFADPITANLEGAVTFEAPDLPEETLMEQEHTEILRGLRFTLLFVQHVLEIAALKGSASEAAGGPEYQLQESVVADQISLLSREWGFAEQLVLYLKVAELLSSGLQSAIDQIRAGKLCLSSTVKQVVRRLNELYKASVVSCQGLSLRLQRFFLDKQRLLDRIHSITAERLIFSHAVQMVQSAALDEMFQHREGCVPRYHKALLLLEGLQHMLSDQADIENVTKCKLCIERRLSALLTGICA
ASK1 inh – human ASK1 kinase inhibition, primary screen; Q99683; AlphaScreen MKK6 phosphorylation by ASK1, luminescence; inhibition, % at 7.44 µM; actives 0.99% (n = 22,000); AID 1159602; in the data active = inhibition above about 35%;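 note: 0% = median of compound wells and 100% = no enzyme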
TruHits interf – interferes with AlphaScreen TruHits signal in ASK1 counter-screen. actives 20% (n = 220). IC50, µM. shares compounds with ASK1 inh. AlphaScreen TruHits beads, signal interference counterscreen;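 active = IC50 of 10 µM or lower in the counterscreen; inactive = IC50 above 10 µM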;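 note: loss of AlphaScreen light from TruHits beads alone with no ASK1 enzyme present; potency of signal reduction so a low IC50 flags an assay artifact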
Starred values were filed as active, the others as inactive; i = inactive; . = no result given. The list is not random: actives were taken first. Their share in the collection is about 2.4%.

SMILES	ULK1 primary	ASK1 inh	others
CC(C)n1cnc2c(Nc3ccccc3)nc(Nc3ccc(N4CCOCC4)cc3)nc21	31	47*	TruHits interf=>20
c1cc(Nc2nc(NC3CC3)c3[nH]cnc3n2)ccn1	52*	-24
Cc1cc(Nc2ccc3c(c2)OCO3)nc(Nc2nc3ccccc3n2C)n1	-11	-6
c1ccc(-c2nc(NC3CC3)cc(-c3cccnc3)n2)nc1	-4	.
Cc1cnc(Nc2ccc(N3CCOCC3)cc2)nc1Nc1ccccc1C(N)=O	95*	-59
CN1CCN(c2ncn(-c3ccc(Nc4nccc(-c5cc(C#N)cc(N6CCC(O)CC6)c5)n4)cc3)n2)CC1	-51	41*	TruHits interf=>19
COc1cnc(Nc2ccc(N3CCOCC3)cc2)nc1Nc1ccc(N2CCOCC2)cc1	17	-2
CC(=O)Nc1ccc(/C=C2/SC(=O)NC2=O)cc1	2	.
CC(=O)Nc1ccc(Nc2nc(Nc3ccc(N4CCOCC4)cc3)nc3c2ncn3C2CCCCC2)cc1	48*	8
O=C(CNS(=O)(=O)c1ccc(Cl)cc1)N/N=C/c1cccc([N+](=O)[O-])c1	9	.
NC(=O)c1ccccc1Nc1ccnc(Nc2ccc(N3CCOCC3)cc2F)c1	-8	5
COc1cc(Nc2nc(Nc3ccccc3)ncc2C)cc(OC)c1OC	62*	15
FC(F)(F)c1ccc(Cn2cnc3c(Nc4ccc5c(c4)OCO5)nc(Nc4ccccc4)nc32)cc1	-4	41*	TruHits interf=>22
COc1ccc(-c2ncn(-c3ccc(Nc4nccc(-c5cc(C#N)cc(N6CCNCC6)c5)n4)cc3)n2)cn1	-387	45*	TruHits interf=>19
COc1cc2nc(Nc3cccc(N(C)C)c3)nc(Nc3ccccc3)c2cc1OC	-21	42*	TruHits interf=4.3*
O=C(NN=Cc1ccc([N+](=O)[O-])o1)c1ccc(O)cc1	8	.
COc1cc2nc(Nc3ccncc3)nc(Nc3cc(OC)c(OC)c(OC)c3)c2cc1OC	-14	3
COc1cc(N2CCOCC2)ccc1Nc1cc(Nc2ccccc2S(=O)(=O)NC(C)C)c(C(F)(F)F)cn1	29	10
N[C@@H](Cc1cc(I)c(Oc2cc(I)c(O)c(I)c2)c(I)c1)C(=O)O	79*	.
CNC[C@H](O)c1ccc(O)c(O)c1	0	.
CC(=O)c1cccc(-c2ccc(C(=O)NCCc3ccc(O)cc3)s2)c1	-17	-10
CCCNc1nc(Nc2cc(OC)c(OC)c(OC)c2)nc2nc[nH]c12	59*	-41
c1ccc(-n2cnc3c(Nc4ccc(N5CCOCC5)cc4)nc(Nc4cccnc4)nc32)cc1	11	40*	TruHits interf=>16
COc1ccc(CCNC(=O)c2csc(-c3ccc(OC)nc3)n2)cc1	-2	-12
O=C(NC1CCN(Cc2ccccc2)CC1)c1ccnc(-c2cccs2)c1	-35	23
SMILES	ULK1 primary	ASK1 inh	others
N#Cc1cc(-c2ccnc(Nc3ccc(N4CCCCC4)cc3)n2)cc(N2CCOCC2)c1	-5	5
Cc1ncn(-c2ccc(Nc3ncc4cccc(-c5cccnc5)c4n3)cc2)n1	10	9
COc1cc(Nc2cc(NCCCN3CCCC3=O)nc(N)n2)cc(OC)c1OC	-35	-2
O=C(O)Cc1ccc(Nc2nccc(-c3ccccc3)n2)cc1	3	16
O=C(Nc1ccccc1Cl)C1CCCCN1S(=O)(=O)c1ccc(Cl)s1 (configuration not stated)	1	.
Cc1ncn(-c2ccc(Nc3ncc4cccc(Nc5ccccc5)c4n3)cc2)n1	-7	33
CCN(CC)CCC(=O)N1c2ccccc2Sc2ccc(Cl)cc21	37	.
c1ccc(Oc2ccc(Nc3nc(N4CCc5ccccc5C4)nc4c3ncn4-c3ccccc3)cc2)cc1	11	46*	TruHits interf=>20
CC(C)n1cnc2c(Nc3ccccc3)nc(N3CCN(c4ccccn4)CC3)nc21	16	32
Cc1cc(NC2CC2)nc(N2CCC(N3CCOCC3)CC2)n1	-1	-13
COc1ccc(CC(=O)Nc2cc(Nc3ccccc3NC(C)=O)c(C(F)(F)F)cn2)cc1	41	7
CC(Nc1ncc(-c2cccs2)cn1)c1ccccc1 (configuration not stated)	-7	.
COc1cc2nc(Nc3cccc(N(C)C)c3)nc(NCc3cccc(C(F)(F)F)c3)c2cc1OC	-15	38*	TruHits interf=i
CC(C)n1cnc2c(Nc3ccccc3)nc(N3CCOCC3)nc21	17	2
COc1cc2nc(Nc3nccc4ccccc34)nc(Nc3ccc(N4CCOCC4)cc3)c2cc1OC	10	36*	TruHits interf=i
CC(C)n1cnc2c(Nc3ccc(Oc4ccccc4)cc3)nc(N3CCOCC3)nc21	17	42*	TruHits interf=>20
COc1cc(Nc2ncc(C)c(NC3CC3)n2)cc(OC)c1OC	65*	20
CC(C)n1c(Nc2ccccc2)nc2c(NC3CCN(Cc4ccccc4)CC3)ncnc21	-7	-12
CC(C)n1cnc2c(NCCN3CCOCC3)nc(Nc3cccnc3)nc21	14	-1
Cc1cc(NCc2cccc(C(F)(F)F)c2)nc(Nc2ccc(C(F)(F)F)cc2)n1	-23	-9
c1ccc(Oc2ccc(Nc3nc(N4CCOCC4)nc4c3ncn4-c3ccccc3)cc2)cc1	1	26
COc1cc2nc(Nc3ccnn3C)nc(Nc3ccc(NC(C)=O)cc3)c2cc1OC	-7	8
Cc1cnc(Nc2ncccn2)nc1NC1CC1	16	-22
CC(C)n1cnc2c(Nc3ccc(N4CCOCC4)cc3)nc(N3CCN(c4ccccn4)CC3)nc21	35	36*	TruHits interf=i
Cc1cnc(Nc2ccc(-n3ccnc3)cc2)nc1Nc1ccccc1	35	-33
SMILES	ULK1 primary	ASK1 inh	others
COc1cc2nc(Nc3ccccn3)nc(Nc3ccc(N4CCOCC4)cc3)c2cc1OC	-9	9
O=C(NCCc1ccc(O)cc1)c1cnc(Nc2ccncc2)s1	-2	12
COc1cc(Nc2nc(Nc3cccnc3)nc3nc[nH]c23)cc(OC)c1OC	23	-3
Cc1ncn(-c2ccc(Nc3ncc4cccc(-c5ncco5)c4n3)cc2)n1	72*	-11
c1ccc(Oc2ccc(Nc3ccnc(-c4ccccc4)n3)cc2)cc1	-19	0
CC(C)n1cnc2c(NCc3ccccc3)nc(NCc3cccnc3)nc21	2	-7
CN(C)c1cccc(Nc2nccc(Nc3ccc4c(c3)OCO4)n2)c1	-2	36*	TruHits interf=i
O=C(NCCOc1ccccc1)c1csc(NCCN2CCOCC2)n1	0	-6
FC(F)(F)c1ccc(Cn2cnc3c(Nc4ccc(N5CCOCC5)cc4)nc(N4CCN(c5ccccn5)CC4)nc32)cc1	-11	38*	TruHits interf=>20
O=C(Nc1ccc2[nH]ncc2c1)C1CCCNC1 (configuration not stated)	38	11
CC(C)n1cnc2c(Nc3ccc(N4CCOCC4)cc3)nc(Nc3cccc(N(C)C)c3)nc21	20	35
CCNc1ccc(N2CCC(C(=O)NCCc3ccc(O)cc3)CC2)nn1	-3	-13
CC(C)n1c(-c2ccc(C(N)=O)cc2)nc2c(Nc3ccc(Oc4ccccc4)cc3)ncnc21	-29	37*	TruHits interf=>20
Cc1ccc(-c2ncn(-c3ccc(Nc4nccc(-c5cc(F)cc(N(C)C)c5)n4)cc3)n2)cn1	-25	-15
COc1cc2nc(Nc3cccc(N(C)C)c3)nc(Nc3ccc4c(c3)OCO4)c2cc1OC	0	61*	TruHits interf=3.6*
